One assay addresses PUM1 PUF domain R3-WWR (Homo sapiens, UniProt Q14671 828-1176, C935W;R936W;Q939R). In words: yeast three-hybrid, YBZ-1, SC-Leu-His + 0.5 mM 3-AT, 4 days. To be noted: tags: N-Gal4 AD-HA kept; label: inside an RPR1-promoter hybrid RNA with tandem MS2 sites; ssRNA. In a few lines:
(§1)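 Sequencing with Illumina followed PCR amplification of the repeat regions from transformants grown four days on SC-Leu (input) or SC-Leu-His + 0.5 mM 3-AT (selection). The transformants were strain YBZ-1 with a LexA–MS2 coat fusion and a HIS3 reporter, carrying Pumilio-1 PUF domain libraries and matching RNA elements. The interaction score is the log change in variant frequency from input to selection, computed in log2 with a pseudocount of 1 for absent variants.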
With “GGCUAGAACUAGUGGAUCCCCCGGCGCCCGGCGGCUCGAGCCCGGGUAAGUGUAAUUAGUCUGCAUGCCGCCGGGCGCCAUGCCUGCAGGUCGACUCUAGAAAACAUG”, the binding signal was 3.35 log2 enrichment (interaction score).

Regarding “GGCUAGAACUAGUGGAUCCCCCGGCGCCCGGCGGCUCGAGCCCGGGUAAGUGUAAAUAGUCUGCAUGCCGCCGGGCGCCAUGCCUGCAGGUCGACUCUAGAAAACAUG”, the binding signal was 0.59 log2 enrichment (interaction score).

Consider “GGCUAGAACUAGUGGAUCCCCCGGCGCCCGGCGGCUCGAGCCCGGGUAAGUGUAAGUAGUCUGCAUGCCGCCGGGCGCCAUGCCUGCAGGUCGACUCUAGAAAACAUG”, for which the binding signal is 5.22 log2 enrichment (interaction score).

The next assay addresses PUM1 PUF domain R5-KFV (Homo sapiens, UniProt Q14671 828-1176, C1007K;R1008F;Q1011V). The assay is described as above. Particulars: tags: N-Gal4 AD-HA kept; label: inside an RPR1-promoter hybrid RNA with tandem MS2 sites; ssRNA. The essentials:
as §1
With “GGCUAGAACUAGUGGAUCCCCCGGCGCCCGGCGGCUCGAGCCCGGGUAAGUGUUAAUAGUCUGCAUGCCGCCGGGCGCCAUGCCUGCAGGUCGACUCUAGAAAACAUG”, the binding signal is 6.19 log2 enrichment (interaction score).

Regarding “GGCUAGAACUAGUGGAUCCCCCGGCGCCCGGCGGCUCGAGCCCGGGUAAGUGUCAAUAGUCUGCAUGCCGCCGGGCGCCAUGCCUGCAGGUCGACUCUAGAAAACAUG”, the binding signal is 5.97 log2 enrichment (interaction score).

In the case of “GGCUAGAACUAGUGGAUCCCCCGGCGCCCGGCGGCUCGAGCCCGGGUAAGUGUAAAUAGUCUGCAUGCCGCCGGGCGCCAUGCCUGCAGGUCGACUCUAGAAAACAUG”, the binding signal was 3.95 log2 enrichment (interaction score).

Values taken from article PMC8384837, “Expanding the binding specificity for RNA recognition by a PUF domain”.
